Bioassay records: PubChem BioAssay, National Center for Advancing Translational Sciences (NCATS)
Most compounds without a hit are left out; they make up all but 2.2% or so of the library.
CCT chaperon mod = modulators of cytosolic chaperonin (CCT/TRiC) activity; hit rate 0.3% among 360,000; activity change, % (no concentration beside the values), hits read low; purified chaperonin ATPase assay, HTRF ADP detection, 30 min; in the data active = activity change below about -30%
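ATPase activity: ADP formed was measured by HTRF Transcreener (665/615 nm ratio) after 30 min at 37 deg C with 10 uM ATP. Compounds screened at one 76 uM concentration against 40 or 20 nM TRiC in Tris pH 7.4/KCl/MgCl2/DTT buffer.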
GLP1R ag = activates the human GLP-1 receptor | HEK293 GLP-1R CRE-luciferase, luminescence, 4-6 h; cells express a hypersensitive GLP-1R form | hit rate 0.007% among 380,000 | Potency, µM (doses to about 45.6 µM), most hits filed as activators | AID 624172 | P43220
Target sequence (P43220 whole entry, looked up): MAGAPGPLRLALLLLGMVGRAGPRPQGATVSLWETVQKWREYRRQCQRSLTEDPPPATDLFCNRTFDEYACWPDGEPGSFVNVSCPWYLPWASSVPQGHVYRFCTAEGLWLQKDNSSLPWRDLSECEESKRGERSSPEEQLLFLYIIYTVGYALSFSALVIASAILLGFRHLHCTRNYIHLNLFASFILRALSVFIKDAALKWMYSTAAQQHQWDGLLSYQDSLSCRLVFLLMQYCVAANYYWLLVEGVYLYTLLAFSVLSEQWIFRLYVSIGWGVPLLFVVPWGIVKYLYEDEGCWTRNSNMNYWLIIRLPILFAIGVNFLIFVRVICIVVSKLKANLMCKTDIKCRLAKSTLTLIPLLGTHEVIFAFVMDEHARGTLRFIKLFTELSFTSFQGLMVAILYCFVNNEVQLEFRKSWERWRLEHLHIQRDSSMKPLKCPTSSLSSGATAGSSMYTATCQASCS
uPA surface inh = inhibitors of cell surface uPA generation; cell surface uPA generation assay, qHTS; Potency, µM (highest dose often 38.3 µM), most hits filed as inhibitors; hit rate 0.31% among 330,000; AID 540303; active = well fitted inhibition curve with a large enough effect; inconclusive = small, poorly fitted or top-dose-only effect; inactive = no such curve, though single readings can be large or run the other way; tested in mouse RAW 264.7 cells; note: nearly all actives have a fitted effect of over 55% in size
Mm-Cpn inhibitor = inhibitors of Methanococcus maripaludis chaperonin TRiC (MmCpn); purified Mm-Cpn ATPase, ADP Transcreener TR-FRET; Potency, µM (highest dose often 76.9 µM), actives largely listed as inhibitors; hit rate 0.031% among 330,000; note: nearly all actives have a fitted effect of over 80% in size
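Quantitative HTS used 25 nM Mm-CPN and 10 uM ATP in magnesium/KCl Tris buffer, pH 7.4, with 1 mM DTT. Hydrolysis ran 30 min at 37°C; ADP was read by HTRF.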
HEK293 tox = cytotoxicity in counter-screen for GLP-1R inverse agonists. HEK293 cAMP-luciferase reporter cells, luminescence, 24 h. Potency, µM (series often up to 38.3 µM), actives largely listed as inhibitors. hit rate 0.13% among 410,000. AID 624418;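 note: loss of luciferase light is scored as toxicity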
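MLSMR compounds, 24 hr on cells at 37 deg C/5% CO2; luminescence after luciferase reagent (12 min RT). Inhibition counted as the undesired cytotoxic outcome.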
GLP1R inv ag = GLP-1 receptor (human) inverse agonism | P43220 | HEK293 GLP-1R CRE-luciferase, luminescence, 24 h; GLP-1R form is constitutively active | Potency, µM (top dose mostly 38.3 µM), most hits filed as inhibitors | hit rate 1.6% among 410,000; note: nearly all actives have a fitted effect of over 55% in size
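Readout was luciferase luminescence, measured 12 min after detection reagent at room temperature. Beforehand, GLP-1R reporter HEK293 cells had sat 12 h, then received compounds for 24 hr at 37 deg C.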
Numbers stand for hits. Unless noted, calls come from the whole dose curve; as a rule, active = well fitted curve in the direction sought with a large enough effect; inconclusive = small, poorly fitted or top-dose-only effect, or another doubt; inactive = no such curve, though single readings can be large; an effect the other way counts as inactive or inconclusive.

`COC(=O)c1sccc1S(=O)(=O)N(CC(=O)Nc1ccc(C)cc1)c1ccccc1` gave HEK293 tox inactive and GLP1R inv ag inconclusive.
Screening COc1ccc(NC(=O)N2CCc3c(sc4c3CCCC4)C2c2ccc(F)cc2)cc1 (stereo not drawn) returned HEK293 tox inactive and GLP1R inv ag 2.8µM.
Screening COc1ccccc1N(CC(=O)Nc1cccc(C(F)(F)F)c1)S(C)(=O)=O returned CCT chaperon mod inactive, GLP1R ag inactive, uPA surface inh inactive, Mm-Cpn inhibitor inactive, HEK293 tox inactive and GLP1R inv ag inactive.
`CC(C)(C)OC(=O)N1CCN(C(=O)c2[nH]cnc2C(=O)N[C@@H](Cc2ccccc2)C(=O)OCc2ccccc2)CC1` gave CCT chaperon mod inactive, GLP1R ag inactive, uPA surface inh inactive, Mm-Cpn inhibitor inactive, HEK293 tox inactive and GLP1R inv ag inactive.
O=C1CSc2ccc(S(=O)(=O)NCc3ccc(F)cc3)cc2N1 was read as CCT chaperon mod inactive, GLP1R ag inactive, uPA surface inh inactive, Mm-Cpn inhibitor inactive, HEK293 tox inactive and GLP1R inv ag inactive.
For CN(C)C(=S)Nc1nc2ccccc2s1 the results were CCT chaperon mod inactive, GLP1R ag inactive, uPA surface inh inactive, Mm-Cpn inhibitor inactive, HEK293 tox inconclusive and GLP1R inv ag 0.63µM.
COc1cc(NC(=O)C2CCN(S(=O)(=O)c3ccc4c(c3)CCCC(=O)N4)CC2)cc(OC)c1 was read as GLP1R ag inactive, HEK293 tox inactive and GLP1R inv ag inactive.
Screening Cc1ccc(C2=NCCn3c2c2ccc([N+](=O)[O-])cc2[n+]3[O-])cc1 returned CCT chaperon mod inactive, GLP1R ag inactive, uPA surface inh 0.71µM, Mm-Cpn inhibitor inactive, HEK293 tox inactive and GLP1R inv ag inactive.
COc1cc(C(=O)N2CCc3ccccc32)cc(OC)c1OC was read as CCT chaperon mod inactive, GLP1R ag inactive, uPA surface inh inactive, Mm-Cpn inhibitor inactive, HEK293 tox inactive and GLP1R inv ag inactive.
Screening O=C(CC1CCCCC1)Nc1nc2ccccc2s1 returned CCT chaperon mod inactive, GLP1R ag inactive, uPA surface inh inactive, Mm-Cpn inhibitor inactive, HEK293 tox inactive and GLP1R inv ag inactive.
For Cc1ccc(/C=C/C(=O)Nc2ccc([N+](=O)[O-])cc2)o1 the results were CCT chaperon mod inactive, GLP1R ag inactive, uPA surface inh inactive, Mm-Cpn inhibitor inactive, HEK293 tox inactive and GLP1R inv ag inactive.
`CCOc1ccc(C(=O)Nc2c(C)nc(Nc3ccccc3)nc2Nc2ccccc2)cc1OCC` gave GLP1R ag inactive, HEK293 tox inactive and GLP1R inv ag 10µM.
Screening COCCNC(=O)c1cccc(S(=O)(=O)N2CC3(C)CC2CC(C)(C)C3)c1 (stereo not drawn) returned CCT chaperon mod inactive, GLP1R ag inactive, uPA surface inh 4µM, Mm-Cpn inhibitor inactive, HEK293 tox inactive and GLP1R inv ag inconclusive.
For O=[N+]([O-])c1nn(-c2ccc3c(c2)OCCO3)n(O)c1=NC1CCN(Cc2ccccc2)CC1 the results were CCT chaperon mod inactive, GLP1R ag inactive, uPA surface inh 4.5µM, Mm-Cpn inhibitor inactive, HEK293 tox inactive and GLP1R inv ag inactive.
For COc1ccc(OC)c(CN2CCN(C(=O)c3ccc(F)cc3)CC2)c1 the results were CCT chaperon mod inactive, GLP1R ag inactive, uPA surface inh inactive, Mm-Cpn inhibitor inactive, HEK293 tox inactive and GLP1R inv ag inactive.
Cc1cc(S(=O)(=O)Nc2ccc(-c3ccc(N4CCCCCC4)nn3)cc2)c(C)cc1Cl was read as HEK293 tox inactive and GLP1R inv ag 7.9µM.
CCOc1ccc(-c2[nH]ncc2Oc2ccccc2OC)c(O)c1 was read as CCT chaperon mod inactive, GLP1R ag inactive, uPA surface inh inactive, Mm-Cpn inhibitor inactive, HEK293 tox inconclusive and GLP1R inv ag 8.91µM.
CCCC(c1nnnn1Cc1ccco1)N1CCN(c2cc(Cl)ccc2C)CC1 (stereo not drawn) was read as CCT chaperon mod inactive, GLP1R ag inactive, uPA surface inh inactive, Mm-Cpn inhibitor inactive, HEK293 tox inactive and GLP1R inv ag 5µM.
